Compound activity from PubChem BioAssay.
Sampled rows, rich in hits. Any-hit rate of the full collection: about 6.2%.
KB-3-1 tox – kills parental KB-3-1 adenocarcinoma cells | KB-3-1 viability, CellTiter-Glo ATP luminescence, 72 h | Potency, µM (series often up to 46.1 µM), usual class: cytotoxic | hit rate 1.4% among 400,000 | AID 1347075; further: nearly all actives have a fitted effect of over 60% in size
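Using CellTiter-Glo luminescence, growth of non-resistant KB-3-1 adenocarcinoma cells is assessed 72 h after pin-tool compound addition at 37 °C. Normalized responses across the concentration series yield fitted curves.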
HT1080-NT tox – kills 2HG-producing HT-1080-NT fibrosarcoma cells; HT-1080-NT fibrosarcoma viability, CellTiter-Glo ATP luminescence, 48 h; Potency, µM (series often up to 46.1 µM), hits mostly cytotoxic; hit rate 1.6% among 360,000;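 further: NT is the 2HG producing partner of a matched IDH1 knockdown line; nearly all actives have a fitted effect of over 55% in size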
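Fibrosarcoma NT cells, 750 per well in 5% FBS RPMI, were exposed to compound for 48 hours. Viability: CellTiter-Glo luminescence.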
S2 tox – reduces viability in counter-screen for ATXN expression inhibitors | S2 cells (HEK-293 line with an ATXN2-luciferase reporter) viability, CellTiter-Fluor protease fluorescence, 24 h | hit rate 0.49% among 400,000 | Potency, µM (top dose mostly 56.7 µM), hits mostly cytotoxic; further: nearly all actives have a fitted effect of over 40% in size
KB-V1 MDR tox – kills drug-selected multidrug resistant KB-V1 cells | hit rate 3.4% among 400,000 | KB-V1 MDR cells viability, CellTiter-Glo, 72 h | Potency, µM (doses to about 46.1 µM), hits mostly cytotoxic | AID 1347076; further: nearly all actives have a fitted effect of over 60% in size
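Compound-treated KB-V1 multidrug-resistant cells, 72 h, 37 degrees C; viability by CellTiter-Glo. Fitted qHTS curves give the values.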
ATXN2 expr inh – reduces ATXN2 reporter expression in HEK-293 cells; HEK-293 ATXN2-luciferase reporter, luminescence, 24 h; hit rate 0.72% among 360,000; AID 1745845; Potency, µM (series often up to 57 µM), hits mostly inhibitors; further: nearly all actives have a fitted effect of over 55% in size
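ATXN2-luciferase reporter cells (luciferase flanked by upstream and downstream ATXN2 gene portions) were treated 24 h at 37 °C with compounds at up to 57 uM. SteadyGlo luminescence gave expression; GF-AFC fluorescence gave viability.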
HT1080 IDH1KD tx – kills HT-1080 cells with IDH1 knockdown; Potency, µM (titrated, usually from 46.1 µM), usual class: cytotoxic; AID 686971; hit rate 2% among 360,000; HT-1080 IDH1 knockdown viability, ATP luminescence, 48 h
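Knockdown cells (IDH1KD HT-1080) received compounds 2 h after plating at 750 cells/well and were kept 48 h at 37 °C in 5% FBS RPMI. A CellTiter-Glo luminescence read gave % activity for curve fitting.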
Numbers stand for hits; - = inactive; ? = inconclusive; . = not tested or not shown. The call rests on the fitted dose curve; in most records, active means well fitted curve in the direction sought with a large enough effect; inconclusive means small, poorly fitted or top-dose-only effect, or another doubt; inactive means no such curve, though single readings can be large; an effect the other way counts as inactive or inconclusive.

SMILES	KB-3-1 tox	HT1080-NT tox	S2 tox	KB-V1 MDR tox	ATXN2 expr inh	HT1080 IDH1KD tx
CCOc1ccc(Cl)cc1S(=O)(=O)N1CCN(c2ccc(C)c(C)c2)CC1	-	-	-	15µM	-	-
CCOC1=C2CN(S(=O)(=O)c3ccc(C)cc3)[C@H](c3cccc4ccccc34)C[C@H]2C(C#N)(C#N)C(C#N)(C#N)C1	-	?	.	-	14µM	?
COc1ccc(NC(=O)c2ccc(NC(=O)c3cccs3)cc2)cc1	-	?	?	-	?	?
COc1cccc(-c2ncc3ccccn23)c1	-	-	-	-	-	-
Cc1cc(C)cc(OCC(=O)N(Cc2cccs2)C2CCS(=O)(=O)C2)c1 (centres undefined)	-	-	-	8.2µM	-	-
Cc1cccc2nc(-c3ccco3)c(Nc3ccccc3)n12	?	-	-	?	.	-
Cc1ccc(C(=O)Nc2cccc(C(=O)O)c2)cc1	-	-	-	-	2.5µM	?
Cc1[nH]n(-c2ccc([N+](=O)[O-])cc2)c(=O)c1C=NCCc1ccc(S(N)(=O)=O)cc1	?	-	-	-	-	?
CC(/C=C1\SC(=Nc2cccnc2)NC1=O)=C\c1ccccc1	16µM	-	-	8.2µM	-	-
Cn1c(=O)c2c(nc(N3CCCCC3)n2CCSc2nc3ccccc3s2)n(C)c1=O	-	-	-	?	-	-
CCOc1ccc(NC(=O)c2oc3ccccc3c2NC(=O)C(C)(C)C)cc1	-	.	?	-	-	.
O=C1C=CC(=O)N1CCNc1ncc(C(F)(F)F)cc1Cl	?	?	.	?	25µM	23µM
O=C(NCc1ccccc1F)C1CCN(c2nn3cc(-c4ccc(F)cc4)nc3s2)CC1	-	.	.	-	.	.
CC1CN(S(=O)(=O)c2cccc(C(=O)OCCOc3ccccc3)c2)CC(C)O1 (centres undefined)	-	-	-	11.6µM	-	-
CCCCOc1ncnc2c1[nH]c1ccc(F)cc12	18µM	?	-	6.5µM	-	-
Cc1nc2ncnn2c(N2CCCC(C(=O)Nc3ccccc3Br)C2)c1C (centres undefined)	-	-	-	10µM	-	-
CCOC(=O)c1sc(NC(=O)CCc2ccccc2)nc1C	?	-	-	-	.	-
Cc1cc(O)c(C(=O)/C=C/c2cccc([N+](=O)[O-])c2)c(=O)o1	-	-	-	-	-	-
CCCCC(=O)Nc1cccc(NC(=O)c2ccccc2Br)c1	-	-	-	5.17µM	-	-
COC(=O)C1(C)CN(S(=O)(=O)c2ccc(C)cc2)c2cc(OC)ccc2C1=O (centres undefined)	?	-	-	?	-	-
COc1cccc(Nc2nc(C(N)Cc3ccc(C(F)(F)F)cc3)cs2)n1 (centres undefined)	-	13µM	.	-	20µM	23µM
O=C(CN1C(=O)C2(CCCC2)NC[C@H]1c1cc(F)cc(F)c1)Nc1ccc2c(c1)C[C@@]1(C2)C(=O)Nc2ncccc21	.	.	.	.	-	.
O=C(CSc1nnc(-c2cccs2)n1-c1cccc(Cl)c1)c1cccc2c1OCCO2	-	-	-	8.2µM	-	-
CC(=O)c1ccc(Nc2nc(C(N)CCc3ccccc3)cs2)cc1 (centres undefined)	-	20.6µM	?	-	?	?
CCCCCOc1ccc(Br)cc1/C(C)=N/NC1=NCCN1	?	6.5µM	?	?	?	5.2µM
CC1CCc2nc(NC(=O)CN3CCN(Cc4ccc5c(c4)OCO5)CC3)sc2C1 (centres undefined)	?	?	-	-	-	?
Cc1ccc(-c2nnc(SCC(=O)NC(C)(C)C)nc2-c2ccc(C)cc2)cc1	-	.	?	-	-	.
COC(=O)C12OCC34C(CC5C(C)=C(O)C(=O)CC5(C)C3C(O)C1O)OC(=O)C(OC(=O)C=C(C)C)C24 (centres undefined)	0.21µM	-	?	7.3µM	?	0.037µM
CC(=O)Nc1cccc(-c2ccnc3c2CC(C(=O)NCc2cccs2)O3)c1 (centres undefined)	5.8µM	?	?	-	-	0.65µM
